# Source: article PMC7862700, “An all-to-all approach to the identification of sequence-specific readers for epigenetic DNA modifications on cytosine”
# How the values were obtained:
# Test in all cases: DAPPL (digital affinity profiling via proximity ligation, sequencing); 10 mM Tris-HCl pH 7.5, 50 mM NaCl, 1 mM DTT, 4% glycerol, room temperature, 30 min; GST-TFs on glutathione beads, 16-mer random dsDNA library, 0.1% formaldehyde crosslink after washing; high values mean tight binding
# [1] = target: T1, FEV (Homo sapiens, UniProt Q99581 1-238); conditions: protein: recombinant; tags: N-terminal GST; dsDNA, one strand shown
# T1 sequence: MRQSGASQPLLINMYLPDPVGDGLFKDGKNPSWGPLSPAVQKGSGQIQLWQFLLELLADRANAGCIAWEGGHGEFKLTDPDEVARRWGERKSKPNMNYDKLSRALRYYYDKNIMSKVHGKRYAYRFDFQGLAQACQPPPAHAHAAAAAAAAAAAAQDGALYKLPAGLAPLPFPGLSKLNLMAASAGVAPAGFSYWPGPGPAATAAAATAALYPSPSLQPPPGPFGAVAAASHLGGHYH
# In short: (§1)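 Sequencing on an Illumina NextSeq500 followed washing, crosslinking with 0.1% formaldehyde, proximity ligation (BsaI/T4 ligase, 1 h, 37 °C) and PCR amplification of pools that had been incubated for 30 min at room temperature with 200 nmole of a random double-stranded 16-mer DNA library in Tris/NaCl/DTT/glycerol buffer. Each pool held DNA-barcoded human transcription factors, expressed in yeast as GST fusions and captured on glutathione beads, plus a tag-only sample. Binding signal is a hexamer's read frequency for a factor divided by its frequency in the tag-only sample.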
# [2] = target: ETV5 (Homo sapiens, UniProt P41161 1-510); conditions: protein: recombinant; tags: N-terminal GST; dsDNA, one strand shown
# Chain of ETV5 (P41161 whole entry): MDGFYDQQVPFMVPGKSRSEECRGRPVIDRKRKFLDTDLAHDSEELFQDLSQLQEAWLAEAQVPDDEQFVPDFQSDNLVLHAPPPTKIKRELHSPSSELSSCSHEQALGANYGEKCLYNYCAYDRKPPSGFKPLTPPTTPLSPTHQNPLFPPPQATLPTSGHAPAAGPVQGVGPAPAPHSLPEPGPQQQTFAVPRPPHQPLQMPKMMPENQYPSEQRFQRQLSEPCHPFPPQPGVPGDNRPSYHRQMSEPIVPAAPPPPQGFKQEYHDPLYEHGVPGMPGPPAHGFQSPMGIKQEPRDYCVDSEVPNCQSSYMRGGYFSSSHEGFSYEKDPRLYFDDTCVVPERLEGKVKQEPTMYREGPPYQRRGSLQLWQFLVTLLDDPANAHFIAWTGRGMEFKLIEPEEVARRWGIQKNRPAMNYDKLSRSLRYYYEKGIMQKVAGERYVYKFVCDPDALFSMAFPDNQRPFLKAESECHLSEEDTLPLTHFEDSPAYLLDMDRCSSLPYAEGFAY
# In short: as §1
# [3] = target: HSF1 (Homo sapiens, UniProt Q00613 1-529); conditions: protein: recombinant; tags: N-terminal GST; chain copies: 3; dsDNA, one strand shown
# Chain of HSF1 (Q00613 whole entry): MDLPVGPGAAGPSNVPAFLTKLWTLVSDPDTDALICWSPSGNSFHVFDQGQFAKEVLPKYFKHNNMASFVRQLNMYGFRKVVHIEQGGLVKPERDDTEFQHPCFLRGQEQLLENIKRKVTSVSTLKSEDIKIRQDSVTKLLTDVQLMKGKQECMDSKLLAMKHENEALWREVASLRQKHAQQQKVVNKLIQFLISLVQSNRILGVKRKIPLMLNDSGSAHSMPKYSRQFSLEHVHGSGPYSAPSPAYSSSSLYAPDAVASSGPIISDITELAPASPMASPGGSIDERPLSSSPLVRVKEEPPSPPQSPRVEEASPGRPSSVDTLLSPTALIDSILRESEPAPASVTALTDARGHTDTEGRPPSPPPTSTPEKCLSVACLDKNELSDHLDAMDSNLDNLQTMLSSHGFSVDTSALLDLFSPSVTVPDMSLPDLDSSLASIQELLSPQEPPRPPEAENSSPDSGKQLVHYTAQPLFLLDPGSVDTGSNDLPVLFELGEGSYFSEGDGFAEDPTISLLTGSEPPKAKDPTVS
# In short: as §1
# [4] = target: T2, SPIC (Homo sapiens, UniProt Q8N5J4 1-248); conditions: protein: recombinant; tags: N-terminal GST; dsDNA, one strand shown
# T2 sequence: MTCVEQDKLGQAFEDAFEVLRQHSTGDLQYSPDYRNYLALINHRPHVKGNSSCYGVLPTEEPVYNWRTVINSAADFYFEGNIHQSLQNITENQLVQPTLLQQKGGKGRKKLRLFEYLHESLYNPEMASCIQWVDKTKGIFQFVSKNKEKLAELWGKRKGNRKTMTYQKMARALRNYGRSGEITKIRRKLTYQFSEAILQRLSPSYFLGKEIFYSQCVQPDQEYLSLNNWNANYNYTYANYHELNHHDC
# In short: as §1
# [5] = target: ELF4 (Homo sapiens, UniProt Q99607 1-663); conditions: protein: recombinant; tags: N-terminal GST; dsDNA, one strand shown
# Chain of ELF4 (Q99607 whole entry): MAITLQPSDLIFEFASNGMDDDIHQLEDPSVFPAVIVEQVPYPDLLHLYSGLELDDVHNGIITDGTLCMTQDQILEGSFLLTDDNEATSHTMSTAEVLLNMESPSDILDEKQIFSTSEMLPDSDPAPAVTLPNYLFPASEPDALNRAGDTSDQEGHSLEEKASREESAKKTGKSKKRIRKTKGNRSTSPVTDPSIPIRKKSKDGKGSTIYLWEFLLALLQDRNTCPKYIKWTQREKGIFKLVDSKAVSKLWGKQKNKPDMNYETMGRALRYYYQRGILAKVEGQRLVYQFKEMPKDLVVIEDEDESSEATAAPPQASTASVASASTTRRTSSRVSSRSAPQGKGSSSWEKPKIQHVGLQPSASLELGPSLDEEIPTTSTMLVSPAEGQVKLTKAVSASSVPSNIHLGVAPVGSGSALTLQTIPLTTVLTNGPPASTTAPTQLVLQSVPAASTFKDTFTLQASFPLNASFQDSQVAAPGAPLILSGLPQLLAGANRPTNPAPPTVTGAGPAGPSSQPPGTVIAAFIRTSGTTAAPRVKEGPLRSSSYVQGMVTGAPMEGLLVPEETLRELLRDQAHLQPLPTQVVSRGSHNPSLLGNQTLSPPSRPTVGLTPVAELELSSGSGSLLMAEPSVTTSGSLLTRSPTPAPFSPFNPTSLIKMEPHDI
# In short: as §1
# [6] = target: T3, ELK4 (Homo sapiens, UniProt P28324-2 1-405); conditions: protein: recombinant; tags: N-terminal GST; dsDNA, one strand shown
# T3 sequence: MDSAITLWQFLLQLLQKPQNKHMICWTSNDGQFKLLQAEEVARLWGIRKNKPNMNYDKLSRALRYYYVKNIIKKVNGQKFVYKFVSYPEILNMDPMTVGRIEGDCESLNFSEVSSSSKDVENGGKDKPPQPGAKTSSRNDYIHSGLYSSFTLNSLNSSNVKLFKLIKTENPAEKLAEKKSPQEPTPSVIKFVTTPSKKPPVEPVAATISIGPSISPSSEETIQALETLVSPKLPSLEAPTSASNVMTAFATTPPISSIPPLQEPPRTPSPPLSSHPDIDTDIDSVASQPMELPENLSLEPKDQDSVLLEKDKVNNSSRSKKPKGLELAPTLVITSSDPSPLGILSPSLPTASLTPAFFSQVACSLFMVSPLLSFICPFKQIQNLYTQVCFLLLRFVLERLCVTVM
# In short: as §1
# [7] = target: T4, ETV2 (Homo sapiens, UniProt O00321 1-342); conditions: protein: recombinant; tags: N-terminal GST; dsDNA, one strand shown
# T4 sequence: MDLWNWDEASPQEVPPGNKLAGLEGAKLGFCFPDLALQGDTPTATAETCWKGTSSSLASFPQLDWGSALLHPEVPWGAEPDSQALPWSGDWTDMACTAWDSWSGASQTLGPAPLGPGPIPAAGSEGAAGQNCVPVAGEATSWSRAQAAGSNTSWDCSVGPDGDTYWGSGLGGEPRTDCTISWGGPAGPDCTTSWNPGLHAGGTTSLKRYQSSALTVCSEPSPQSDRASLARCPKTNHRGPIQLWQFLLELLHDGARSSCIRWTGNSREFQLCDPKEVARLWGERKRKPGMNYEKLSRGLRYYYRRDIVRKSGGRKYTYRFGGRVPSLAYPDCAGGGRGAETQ
# In short: as §1
# [8] = target: T5, ELF3 (Homo sapiens, UniProt P78545 1-371); conditions: protein: recombinant; tags: N-terminal GST; dsDNA, one strand shown
# T5 sequence: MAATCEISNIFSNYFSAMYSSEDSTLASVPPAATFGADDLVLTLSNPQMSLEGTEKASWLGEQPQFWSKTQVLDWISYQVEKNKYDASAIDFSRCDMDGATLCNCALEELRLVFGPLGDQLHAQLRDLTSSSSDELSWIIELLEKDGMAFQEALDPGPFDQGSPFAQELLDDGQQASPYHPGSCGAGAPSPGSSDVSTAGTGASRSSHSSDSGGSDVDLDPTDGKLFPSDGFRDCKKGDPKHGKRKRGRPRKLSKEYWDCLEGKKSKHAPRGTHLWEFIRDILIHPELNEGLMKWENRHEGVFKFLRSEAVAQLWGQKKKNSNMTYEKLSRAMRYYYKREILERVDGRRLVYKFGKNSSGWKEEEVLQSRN
# In short: as §1
# [9] = target: CRX (Homo sapiens, UniProt O43186 1-299); conditions: protein: recombinant; tags: N-terminal GST; dsDNA, one strand shown
# Chain of CRX (O43186 whole entry): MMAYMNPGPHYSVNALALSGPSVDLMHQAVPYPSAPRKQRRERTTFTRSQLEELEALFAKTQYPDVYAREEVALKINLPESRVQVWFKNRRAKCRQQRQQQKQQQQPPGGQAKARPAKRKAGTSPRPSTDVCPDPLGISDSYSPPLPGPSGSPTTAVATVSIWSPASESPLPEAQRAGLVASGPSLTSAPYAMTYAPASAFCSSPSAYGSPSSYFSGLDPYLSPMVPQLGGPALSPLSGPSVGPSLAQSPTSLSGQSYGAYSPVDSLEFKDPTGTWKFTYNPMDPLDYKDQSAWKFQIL
# In short: as §1
# [10] = target: ETV1 (Homo sapiens, UniProt P50549 1-477); conditions: protein: recombinant; tags: N-terminal GST; dsDNA, one strand shown
# Chain of ETV1 (P50549 whole entry): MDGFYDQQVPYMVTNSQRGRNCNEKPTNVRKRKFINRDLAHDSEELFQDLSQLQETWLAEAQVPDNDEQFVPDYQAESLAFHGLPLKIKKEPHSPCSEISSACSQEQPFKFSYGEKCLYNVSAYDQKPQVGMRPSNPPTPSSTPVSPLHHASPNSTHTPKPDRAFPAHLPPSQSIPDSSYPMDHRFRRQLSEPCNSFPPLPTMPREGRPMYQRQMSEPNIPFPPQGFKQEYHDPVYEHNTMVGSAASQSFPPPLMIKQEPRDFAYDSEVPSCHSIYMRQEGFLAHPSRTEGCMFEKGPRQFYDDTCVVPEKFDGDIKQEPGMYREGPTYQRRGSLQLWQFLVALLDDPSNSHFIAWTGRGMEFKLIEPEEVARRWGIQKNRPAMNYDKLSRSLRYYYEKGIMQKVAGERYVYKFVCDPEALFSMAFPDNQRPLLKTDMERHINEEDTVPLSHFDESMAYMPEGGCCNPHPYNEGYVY
# In short: as §1
sequence,measurement,setting,value
TTCCTG,binding signal,[1],"2.13 fold enrichment (6-mer frequency, TF over GST control)"
same,binding signal,[2],"2.57 fold enrichment (6-mer frequency, TF over GST control)"
same,binding signal,[3],"1.63 fold enrichment (6-mer frequency, TF over GST control)"
same,binding signal,[4],"2.31 fold enrichment (6-mer frequency, TF over GST control)"
same,binding signal,[5],"2.05 fold enrichment (6-mer frequency, TF over GST control)"
same,binding signal,[6],"1.78 fold enrichment (6-mer frequency, TF over GST control)"
same,binding signal,[7],"2.46 fold enrichment (6-mer frequency, TF over GST control)"
same,binding signal,[8],"2.23 fold enrichment (6-mer frequency, TF over GST control)"
same,binding signal,[9],"1.12 fold enrichment (6-mer frequency, TF over GST control)"
same,binding signal,[10],"2.22 fold enrichment (6-mer frequency, TF over GST control)"
